According to PubChem BioAssay AID894 (National Center for Advancing Translational Sciences (NCATS), 2007):
Values joined by “and” are separate entries in the source; they are usually repeats but may differ in a detail not shown here. Equal values may be shown once. Hit rate of the full screen: of about 150,000 compounds, about 6,500 (4.3%) were called active. Not shown: some 12% with an inconclusive outcome. Only a selection was taken, and actives are over-represented in it overall. A number with no mark means an inactive call. Calls come from the whole dose curve; as a rule, active = well fitted inhibition curve with a large enough effect (not every such curve was filed as active); inconclusive = small, poorly fitted or top-dose-only effect, or another doubt; inactive = no such curve, though single readings can be large or run the other way.

Each compound was assayed against 15-hydroxyprostaglandin dehydrogenase [NAD(+)] (Homo sapiens) (UniProt P15428) (assay: qHTS Assay for Inhibitors of HPGD (15-Hydroxyprostaglandin Dehydrogenase)). Conditions: purified HPGD, NADH fluorescence kinetic, PGE2 substrate; activity change, negative = inhibition: active compounds read low.
Chain of 15-hydroxyprostaglandin dehydrogenase [NAD(+)] (Homo sapiens) (P15428 whole entry, looked up): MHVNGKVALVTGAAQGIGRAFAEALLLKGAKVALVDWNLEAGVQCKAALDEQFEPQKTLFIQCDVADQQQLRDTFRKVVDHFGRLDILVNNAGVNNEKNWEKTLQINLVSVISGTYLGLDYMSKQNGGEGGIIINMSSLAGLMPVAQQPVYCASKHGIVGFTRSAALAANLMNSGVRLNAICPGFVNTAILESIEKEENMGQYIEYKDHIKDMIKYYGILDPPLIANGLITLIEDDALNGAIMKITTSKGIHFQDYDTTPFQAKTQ
Source text: Human 15-Hydroxyprostaglandin dehydrogenase (HPGD) catalyzes the inactivation of prostaglandin E2, and plays a major role in cancer biology by antagonizing the oncogenic potential of cyclooxygenase type 2 (COX2). Assays are available, based on absorbance/fluorescence increase of NADH with the substrate 15-OH prostaglandin E2. References 1. Myung SJ, Rerko RM, Yan M, Platzer P, Guda K, Dotson A, Lawrence E, Dannenberg AJ, Lovgren AK, Luo G, Pretlow TP, Newman RA, Willis J, Dawson D, Markowitz SD. 15-Hydroxyprostaglandin dehydrogenase is an in vivo suppressor of colon tumorigenesis. […] 2. Yan M, Rerko RM, Platzer P, Dawson D, Willis J, Tong M, Lawrence E, Lutterbaugh J, Lu S, Willson JK, Luo G, Hensold J, Tai HH, Wilson K, Markowitz SD. 15-Hydroxyprostaglandin dehydrogenase, a COX-2 oncogene antagonist, is a TGF-beta-induced suppressor of human gastrointestinal cancers. Proc Natl Acad Sci U S A. 2004 Dec 14;101(50):17468-73. 3. Yang L, Amann JM, Kikuchi T, Porta R, Guix M, Gonzalez A, Park KH, Billheimer D, Arteaga CL, Tai HH, Dubois R, Carbone DP, Johnson DH. Inhibition of Epidermal Growth Factor Receptor Signaling Elevates 15-Hydroxyprostaglandin Dehydrogenase in Non-Small-Cell Lung Cancer. Cancer Res. 2007 Jun 15;67(12):5587-5593. Inhibition of HPGD activity was screened by utilizing prostaglandin as an electron donor and NAD+ as an electron acceptor/cofactor. An increase in the fluorescence intensity due to conversion of NAD+ to NADH was used to measure the enzyme activity. NIH Chemical Genomics Center [NCGC] Structural Genomics Consortium [SGC]
Buffer: 50 mM Tris-HCl, 0.01% Tween 20, pH 8. Enzyme Buffer: 50 mM Tris-HCl, 0.5 mM NAD+ and 0.01% Tween 20, pH 8. Reagents/Controls: Buffer in columns 3 and 4 as negative control (no enzyme). Substrate/cofactor solution: 1 mM NAD+ and 30 uM prostaglandin (Sigma, prostaglandin E2, # P5640) final concentrations dispensed throughout the plate. Enzyme: 20 nM HPGD final concentration in columns 1, 2, 5-48. Column 1 and 2 is neutral (100% activity). A titration of control inhibitor GW5074 (G6416 Sigma-Aldrich, St. Louis, MO) top concentration 10 mM in DMSO, then 1:2 dilution for a total of 16 concentrations in duplicate) was pin-transferred into column 2. Assay Steps: Three uL of enzyme were dispensed to 1536-well Greiner black solid bottom plates. Compounds and control inhibitor (23 nL) were transferred via Kalypsys PinTool. The plates were incubated for 15 min at room temperature, and then 1 uL of substrate/cofactor solution was added to start the reaction. The plates were immediately transferred to and read 5 times every 30 seconds on ViewLux High-throughput CCD imager (Perkin-Elmer) using 360 nm excitation and 450 nm emission fluorescence protocol. The fluorescence intensity difference between the last and the first time points was used to compute reaction progress.
% is set by controls: 0 for no effect and ±100 for the full control effect; potency is the fitted concentration of half-maximal effect.

Compound | Potency | activity change, negative = inhibition
Cc1ccc(-n2c(C)cc(/C=C3\C(=O)NC(=O)N(C)C3=O)c2C)cc1C | – | -10.2%
CCOC(=O)c1ncn2c1[C@@H]1CCCN1C(=O)c1cc(OC)ccc1-2 | – | -9.65%
O=c1oc2ccccc2c(O)c1C(c1ccccc1O)c1c(O)c2ccccc2oc1=O | – | -2.8%
O=C(NCc1cccs1)c1ccc(Br)o1 | 20 µM (active) | –
CNC(=S)N/N=C1\C2CN3CCN(C2)CC1(c1ccccc1)C3 | – | 4.55%
Cc1cccc2c3c(ccc12)C1=C(C(=O)C3=O)C(C)CO1 (stereo not drawn) | 17.8 µM (active) | –
CC(=O)O[C@H]1CC[C@@]2(C)[C@@H](CC[C@H]3[C@H]2CC(=O)[C@]2(C)[C@@H]3C[C@@H](N3CC3)[C@H]2C(C)=O)C1 | – | -8.48%
CCOP(=O)(OCC)C(NC(=O)c1ccc(C)cc1)C(Cl)(Cl)Cl (stereo not drawn) | – | -5.69%
COC1=C[C@@H]2[C@@H]3Cc4ccc(OC)c(O)c4[C@]2(CCN3C)CC1=O | – | -2.46%
Cc1nc2nc(C)c(CCC(=O)N3CCC4(CC3)OCCO4)c(C)n2n1 | – | -4.62%
Cc1nc2ccccn2c1P(=S)(N1CCCCC1)N1CCCCC1 | – | -26.7%
c1csc(CN2CC3(CCNCC3)C2)n1 | – | -15.7%
CN(C)[C@@H]1C(=O)C(C(N)=O)=C(O)[C@@]2(O)C(=O)C3=C(O)c4c(O)cccc4[C@@](C)(O)C3CC12 (stereo partly drawn) | – | -24.8%
O=C1/C(=C\c2ccc3c(c2)OCO3)N2CCC1CC2 | 25.1 µM (active) | –
COc1ccc(S(=O)(=O)NCc2ccc(C(=O)N3CCC4(CC3)OCCO4)cc2)cc1 | – | -19.1%
Cc1cccc(N2C(=O)NC(=O)/C(=C\c3cnn(-c4ccccc4)c3)C2=O)c1 | 10 µM (active) | –
CN(C)C1C(=O)C(C(N)=O)=C(O)[C@@]2(O)C(=O)C3=C(O)c4c(O)cccc4[C@@](C)(O)C3C[C@@H]12 (stereo partly drawn) | – | -15.2%
C=CCSSCC=C | 8.91 µM (active) | –
CC(C)CC(C)Nc1ccc(Nc2ccccc2)cc1 (stereo not drawn) | – | -6.53%
O=C(c1cc(-c2ccncc2)nc2ccccc12)N1CCC2(CC1)OCCO2 | – | -3.06%

Compound | Potency | activity change, negative = inhibition
CC(=O)OC1C2CCC3C1(CC(O)[C@@]1(O)[C@@H](CC(O)C1(C)C)[C@]3(C)O)C[C@@]2(C)O (stereo partly drawn) | – | -0.742%
c1ccc(CCCCN2CCC(c3ccccc3)CC2)cc1 | – | -7.8%
CCC1(c2ccccc2)C(=O)NC(=O)N(C)C1=O (stereo not drawn) | – | -4.89%
c1csc(CN2CCCC3(CCNCC3)C2)n1 | – | -0.589%
CCCCC/C=C\C/C=C\C/C=C\CCCCCCC(=O)NCCO | – | -7.26% and -18.7%
CN[C@@H]1C[C@H]2O[C@@](C)([C@@H]1OC)n1c3ccccc3c3c4c(c5c6ccccc6n2c5c31)C(=O)NC4 | – | -25.7%
NCCc1ccc(S(=O)(=O)F)cc1 | – | -8.88%
O=[N+]([O-])c1ccc(Cl)c(Cl)c1 | – | -4.16%
COC(=O)N(c1ccc(OC)cc1)P1(=S)OCCC(C)O1 (stereo not drawn) | 4.47 µM (active) | –
COC1=C[C@]23CCCN2CCc2cc4c(cc2[C@@H]3[C@@H]1O)OCO4 | – | -6.42%
Clc1ccccc1 | – | -8.83%
CC(=O)c1c(O)c(C)c(O)c(Cc2c(O)c3c(c(C(=O)/C=C/c4ccccc4)c2O)OC(C)(C)C=C3)c1O | – | -19.2% and -15.4%
CC(C)(O)c1[se]c2ccccc2c1I | – | -24.2%
C/C(=C\C=C/[C@@H](C)C(=O)O)[C@H]1CN[C@H](C(=O)O)[C@@H]1CC(=O)O | – | -11.8%
CC(Cl)Cl | – | -8.77%
N#Cc1c(Cl)c(Cl)c(Cl)c(C#N)c1Cl | 2.51 µM (active) | –
Nc1ccc([N+](=O)[O-])cc1 | – | -4.46%
CC(=C1C(=O)c2ccccc2C1=O)N1CCN(CCN=Cc2c(O)n(C)c(=O)n(C)c2=O)CC1 | – | -26.9%
CC(C)(c1ccc(OC[C@@H]2CO2)cc1)c1ccc(OC[C@H]2CO2)cc1 | 12.6 µM (active) | –
Cc1cc(-c2n[nH]c(=S)n2-c2ccc(C)c(C)c2)no1 | 5.62 µM (active) | –

Compound | Potency | activity change, negative = inhibition
COc1c(O)ccc2c1-c1c3c(cc4c1C(C2)N(C)CC4)OCO3 (stereo not drawn) | – | -4.96%
CCCCC/C=C\C/C=C\C/C=C\C/C=C\CCCCCC(=O)NCCO | – | -7.58% and -6.46%
ClC(Cl)(Cl)c1ccccc1 | – | -5.6% and -7.46%
CCCCCCCCCCCCCC(=O)O[C@@H]1[C@@H](C)[C@@]2(O)[C@@H](C=C(CO)C[C@]3(O)C(=O)C(C)=C[C@@H]23)[C@@H]2C(C)(C)[C@]12OC(C)=O | – | -19%
N#CC(C#N)=Cc1cc(O)c(O)c([N+](=O)[O-])c1 | 22.4 µM (active) | –
CCC(C)C(=O)O[C@@H]1C[C@@]2(C)C(c3ccoc3)OC(=O)CC23OC2(C)O[C@@]14[C@@]1(C)C(CC(=O)OC)C5(C)CC1(O)C(O)(C5OC(=O)C1(C)OC1C)C(OC(C)=O)[C@@]34O2 (stereo partly drawn) | – | -23.2%
c1ccc2c(c1)[I+]c1ccccc1-2 | – | -12.3% and -15.8%
CCN1CCN(C(=O)Cc2coc3cc(C)cc(C)c23)CC1 | – | -14.1%
O=C(O)C1C2CCC(O2)C1C(=O)O (stereo not drawn) | – | -2.85%
CCC(=NCCc1ccccc1)c1c(O)n(C2CCCCC2)c(=O)[nH]c1=O | – | -16.1%
NCCc1c[nH]c2ccc(O)cc12 | – | -4.55% and -5.27% and -12.4%
CC(=O)c1ccc(OC(NC(=O)Cc2ccccc2)C(Cl)(Cl)Cl)cc1 (stereo not drawn) | 12.6 µM (active) | –
CC(C)(C)c1ccc(CN2C(=O)CN=C(c3ccccc3)c3ccccc32)cc1 | – | -17.9%
C=CC#N | – | -3.54%
O=C(C1CC(=O)N(C2CCCC2)C1)N1CCC2(CC1)OCCO2 (stereo not drawn) | – | 6.18%
CCNC[C@H](O)c1cccc(O)c1 | – | -6.69%
Cc1noc(C)c1CSc1nc2cc(S(=O)(=O)N3CCOCC3)ccc2o1 | 7.94 µM (active) | –
CC12CN3CC(C)(CN(C1)C3c1cccs1)C2 (stereo not drawn) | – | -2.07%
